This is an account of results in publication PMC7862700, “An all-to-all approach to the identification of sequence-specific readers for epigenetic DNA modifications on cytosine”.

What all share (assay): DAPPL (digital affinity profiling via proximity ligation, sequencing); 10 mM Tris-HCl pH 7.5, 50 mM NaCl, 1 mM DTT, 4% glycerol, room temperature, 30 min; GST-TFs on glutathione beads, 16-mer random dsDNA library, 0.1% formaldehyde crosslink after washing; high values mean tight binding
The target of one assay is T1, FLI1 (Homo sapiens, UniProt Q01543 1-452).
T1 sequence: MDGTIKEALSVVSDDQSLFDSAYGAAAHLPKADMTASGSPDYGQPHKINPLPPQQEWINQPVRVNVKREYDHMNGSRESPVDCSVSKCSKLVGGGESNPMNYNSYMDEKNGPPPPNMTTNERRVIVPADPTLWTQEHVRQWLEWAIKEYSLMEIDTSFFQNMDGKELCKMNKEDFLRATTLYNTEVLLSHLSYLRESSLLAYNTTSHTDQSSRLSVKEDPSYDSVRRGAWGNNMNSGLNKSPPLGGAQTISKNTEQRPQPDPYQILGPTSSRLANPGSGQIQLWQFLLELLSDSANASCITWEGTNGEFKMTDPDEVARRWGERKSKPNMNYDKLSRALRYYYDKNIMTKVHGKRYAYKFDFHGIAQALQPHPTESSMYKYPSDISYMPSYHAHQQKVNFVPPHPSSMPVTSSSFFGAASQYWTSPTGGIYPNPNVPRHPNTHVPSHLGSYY
Conditions: protein: recombinant; tags: N-terminal GST; dsDNA, one strand shown. Summed up: (§1)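 Sequencing on an Illumina NextSeq500 followed washing, crosslinking with 0.1% formaldehyde, proximity ligation (BsaI/T4 ligase, 1 h, 37 °C) and PCR amplification of pools that had been incubated for 30 min at room temperature with 200 nmole of a random double-stranded 16-mer DNA library in Tris/NaCl/DTT/glycerol buffer. Each pool held DNA-barcoded human transcription factors, expressed in yeast as GST fusions and captured on glutathione beads, plus a tag-only sample. Binding signal is a hexamer's read frequency for a factor divided by its frequency in the tag-only sample.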

The target in another assay is T2, ELK1 (Homo sapiens, UniProt P19419 1-428).
T2 sequence: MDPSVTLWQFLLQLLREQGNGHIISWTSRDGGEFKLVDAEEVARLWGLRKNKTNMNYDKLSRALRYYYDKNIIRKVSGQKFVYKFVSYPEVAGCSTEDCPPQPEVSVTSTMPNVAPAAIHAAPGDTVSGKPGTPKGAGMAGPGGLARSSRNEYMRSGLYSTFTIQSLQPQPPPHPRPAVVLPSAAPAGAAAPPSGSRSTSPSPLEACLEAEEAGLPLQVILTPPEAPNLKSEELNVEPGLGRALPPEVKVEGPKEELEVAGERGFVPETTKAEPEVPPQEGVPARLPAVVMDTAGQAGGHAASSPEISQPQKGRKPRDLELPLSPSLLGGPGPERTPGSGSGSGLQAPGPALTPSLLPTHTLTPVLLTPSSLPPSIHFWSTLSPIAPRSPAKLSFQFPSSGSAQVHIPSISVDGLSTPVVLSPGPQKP
Conditions: protein: recombinant; tags: N-terminal GST; dsDNA, one strand shown. The essentials: as §1

In another assay the target is T3, GABPA (Homo sapiens, UniProt Q06546 1-454).
T3 sequence: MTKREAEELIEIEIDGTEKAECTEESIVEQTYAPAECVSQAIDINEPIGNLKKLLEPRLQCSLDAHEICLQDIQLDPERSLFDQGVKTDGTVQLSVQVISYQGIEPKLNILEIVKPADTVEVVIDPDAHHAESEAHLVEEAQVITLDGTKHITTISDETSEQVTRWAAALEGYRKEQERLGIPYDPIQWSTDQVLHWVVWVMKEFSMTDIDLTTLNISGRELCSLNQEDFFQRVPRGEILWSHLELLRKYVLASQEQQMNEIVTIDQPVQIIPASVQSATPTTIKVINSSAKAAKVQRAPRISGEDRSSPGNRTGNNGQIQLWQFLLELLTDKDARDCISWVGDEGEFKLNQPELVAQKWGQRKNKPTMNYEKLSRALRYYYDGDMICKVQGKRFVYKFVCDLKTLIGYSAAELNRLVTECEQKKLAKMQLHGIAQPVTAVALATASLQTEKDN
Conditions: protein: recombinant; tags: N-terminal GST; dsDNA, one strand shown. The essentials: as §1

In the next assay the target is ELF1 (Homo sapiens, UniProt P32519 1-619). Conditions: protein: recombinant; tags: N-terminal GST; dsDNA, one strand shown. Summed up:
as §1

The target of a further assay is T4, EHF (Homo sapiens, UniProt Q9NZC4 1-300).
T4 sequence: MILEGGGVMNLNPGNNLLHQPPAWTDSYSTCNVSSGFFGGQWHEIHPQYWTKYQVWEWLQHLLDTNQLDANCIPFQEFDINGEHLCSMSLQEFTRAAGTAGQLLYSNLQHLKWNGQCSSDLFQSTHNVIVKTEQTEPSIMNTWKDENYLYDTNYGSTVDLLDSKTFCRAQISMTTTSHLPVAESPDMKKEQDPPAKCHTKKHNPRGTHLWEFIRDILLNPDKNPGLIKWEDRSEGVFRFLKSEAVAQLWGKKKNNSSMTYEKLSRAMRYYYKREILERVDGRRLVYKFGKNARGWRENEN
Conditions: protein: recombinant; tags: N-terminal GST; dsDNA, one strand shown. The essentials:
as §1

The target in another assay is SPI1 (Homo sapiens, UniProt P17947 1-270). Conditions: protein: recombinant; tags: N-terminal GST; dsDNA, one strand shown. The essentials:
as §1

The target in another assay is SPIB (Homo sapiens, UniProt Q01892 1-262). Conditions: protein: recombinant; tags: N-terminal GST; dsDNA, one strand shown. Summed up:
as §1

The target in another assay is T5, ELK3 (Homo sapiens, UniProt P41970 1-407).
T5 sequence: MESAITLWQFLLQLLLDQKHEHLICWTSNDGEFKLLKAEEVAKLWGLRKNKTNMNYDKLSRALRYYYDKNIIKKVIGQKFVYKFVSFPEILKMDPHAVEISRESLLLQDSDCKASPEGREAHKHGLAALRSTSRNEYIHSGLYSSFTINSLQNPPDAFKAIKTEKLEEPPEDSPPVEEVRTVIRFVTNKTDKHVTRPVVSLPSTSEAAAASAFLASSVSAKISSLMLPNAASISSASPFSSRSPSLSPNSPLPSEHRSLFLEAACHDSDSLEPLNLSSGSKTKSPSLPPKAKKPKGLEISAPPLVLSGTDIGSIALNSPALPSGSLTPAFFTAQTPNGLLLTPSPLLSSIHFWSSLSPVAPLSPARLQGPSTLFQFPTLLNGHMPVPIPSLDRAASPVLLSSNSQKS
Conditions: protein: recombinant; tags: N-terminal GST; dsDNA, one strand shown. Summed up: as §1

The next assay deals with T6, FEV (Homo sapiens, UniProt Q99581 1-238).
T6 sequence: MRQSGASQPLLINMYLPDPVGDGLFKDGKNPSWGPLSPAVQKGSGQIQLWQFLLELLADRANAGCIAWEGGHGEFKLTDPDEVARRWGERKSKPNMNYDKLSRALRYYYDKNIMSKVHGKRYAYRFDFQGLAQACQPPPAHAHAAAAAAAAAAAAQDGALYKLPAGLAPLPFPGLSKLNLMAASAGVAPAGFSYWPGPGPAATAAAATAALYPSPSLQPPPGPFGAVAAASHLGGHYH
Conditions: protein: recombinant; tags: N-terminal GST; dsDNA, one strand shown. Summed up:
as §1

The target of another assay is ETV5 (Homo sapiens, UniProt P41161 1-510). Conditions: protein: recombinant; tags: N-terminal GST; dsDNA, one strand shown. Summed up:
as §1

For the next assay, the target named is HSF1 (Homo sapiens, UniProt Q00613 1-529). Conditions: protein: recombinant; tags: N-terminal GST; chain copies: 3; dsDNA, one strand shown. The essentials:
as §1

For another assay, the target named is T7, SPIC (Homo sapiens, UniProt Q8N5J4 1-248).
T7 sequence: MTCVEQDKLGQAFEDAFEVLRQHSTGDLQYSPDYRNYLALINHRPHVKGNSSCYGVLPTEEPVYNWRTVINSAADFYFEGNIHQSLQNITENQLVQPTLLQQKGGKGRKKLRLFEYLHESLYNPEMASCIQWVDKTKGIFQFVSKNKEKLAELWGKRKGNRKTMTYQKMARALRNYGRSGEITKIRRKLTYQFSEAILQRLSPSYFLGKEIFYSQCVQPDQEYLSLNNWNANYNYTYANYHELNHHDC
Conditions: protein: recombinant; tags: N-terminal GST; dsDNA, one strand shown. The essentials:
as §1

Another assay deals with ELF4 (Homo sapiens, UniProt Q99607 1-663). Conditions: protein: recombinant; tags: N-terminal GST; dsDNA, one strand shown. Summed up:
as §1

Another assay has as its target T8, ELK4 (Homo sapiens, UniProt P28324-2 1-405).
T8 sequence: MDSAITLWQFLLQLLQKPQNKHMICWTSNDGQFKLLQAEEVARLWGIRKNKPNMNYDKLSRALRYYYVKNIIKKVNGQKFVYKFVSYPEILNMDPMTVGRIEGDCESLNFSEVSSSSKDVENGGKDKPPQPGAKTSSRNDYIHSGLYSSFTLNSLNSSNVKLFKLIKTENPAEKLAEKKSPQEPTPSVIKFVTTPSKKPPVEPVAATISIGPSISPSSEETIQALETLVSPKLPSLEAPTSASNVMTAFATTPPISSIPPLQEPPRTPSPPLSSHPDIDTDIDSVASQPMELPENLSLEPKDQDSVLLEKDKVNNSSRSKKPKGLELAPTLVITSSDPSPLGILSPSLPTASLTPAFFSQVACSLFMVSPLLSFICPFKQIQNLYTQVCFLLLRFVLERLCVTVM
Conditions: protein: recombinant; tags: N-terminal GST; dsDNA, one strand shown. Summed up: as §1

The target of a further assay is T9, ETV2 (Homo sapiens, UniProt O00321 1-342).
T9 sequence: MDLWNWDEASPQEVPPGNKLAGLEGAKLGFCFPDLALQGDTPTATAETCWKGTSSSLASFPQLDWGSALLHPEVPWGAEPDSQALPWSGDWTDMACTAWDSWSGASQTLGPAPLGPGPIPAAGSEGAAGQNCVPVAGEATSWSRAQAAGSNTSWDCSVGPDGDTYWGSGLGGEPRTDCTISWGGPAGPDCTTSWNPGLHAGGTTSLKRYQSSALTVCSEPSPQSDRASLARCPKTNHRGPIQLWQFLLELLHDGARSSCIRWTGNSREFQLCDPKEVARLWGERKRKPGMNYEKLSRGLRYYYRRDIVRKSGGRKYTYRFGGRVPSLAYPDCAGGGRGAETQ
Conditions: protein: recombinant; tags: N-terminal GST; dsDNA, one strand shown. Summed up: as §1

Another assay deals with T10, ELF3 (Homo sapiens, UniProt P78545 1-371).
T10 sequence: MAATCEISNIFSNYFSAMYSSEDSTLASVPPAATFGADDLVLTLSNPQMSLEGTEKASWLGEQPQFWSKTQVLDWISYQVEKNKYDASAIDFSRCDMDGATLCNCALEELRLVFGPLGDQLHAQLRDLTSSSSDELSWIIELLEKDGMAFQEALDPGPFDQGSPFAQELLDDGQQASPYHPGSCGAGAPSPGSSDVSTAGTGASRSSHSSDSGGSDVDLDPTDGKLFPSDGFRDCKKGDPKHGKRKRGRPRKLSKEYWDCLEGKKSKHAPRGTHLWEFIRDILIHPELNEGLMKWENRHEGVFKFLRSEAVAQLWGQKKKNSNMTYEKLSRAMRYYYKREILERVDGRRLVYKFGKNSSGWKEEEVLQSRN
Conditions: protein: recombinant; tags: N-terminal GST; dsDNA, one strand shown. Summed up:
as §1

The target in a further assay is CRX (Homo sapiens, UniProt O43186 1-299). Conditions: protein: recombinant; tags: N-terminal GST; dsDNA, one strand shown. The essentials:
as §1

The target in the next assay is ETV1 (Homo sapiens, UniProt P50549 1-477). Conditions: protein: recombinant; tags: N-terminal GST; dsDNA, one strand shown. The essentials: as §1
Chain of ETV1 (P50549 whole entry): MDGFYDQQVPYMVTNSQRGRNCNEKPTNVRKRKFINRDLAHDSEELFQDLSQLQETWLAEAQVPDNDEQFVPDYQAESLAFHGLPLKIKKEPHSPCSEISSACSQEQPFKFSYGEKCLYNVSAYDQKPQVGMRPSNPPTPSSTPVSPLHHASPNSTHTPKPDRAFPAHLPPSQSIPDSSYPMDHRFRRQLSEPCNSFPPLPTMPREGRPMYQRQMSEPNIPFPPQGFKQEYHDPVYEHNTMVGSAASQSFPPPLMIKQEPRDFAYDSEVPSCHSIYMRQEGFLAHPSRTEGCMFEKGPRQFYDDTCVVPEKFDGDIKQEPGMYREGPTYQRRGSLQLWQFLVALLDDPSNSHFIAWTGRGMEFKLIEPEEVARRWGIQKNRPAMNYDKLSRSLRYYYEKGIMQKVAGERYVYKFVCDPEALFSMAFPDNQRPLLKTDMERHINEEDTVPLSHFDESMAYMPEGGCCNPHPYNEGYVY

Chain of HSF1 (Q00613 whole entry): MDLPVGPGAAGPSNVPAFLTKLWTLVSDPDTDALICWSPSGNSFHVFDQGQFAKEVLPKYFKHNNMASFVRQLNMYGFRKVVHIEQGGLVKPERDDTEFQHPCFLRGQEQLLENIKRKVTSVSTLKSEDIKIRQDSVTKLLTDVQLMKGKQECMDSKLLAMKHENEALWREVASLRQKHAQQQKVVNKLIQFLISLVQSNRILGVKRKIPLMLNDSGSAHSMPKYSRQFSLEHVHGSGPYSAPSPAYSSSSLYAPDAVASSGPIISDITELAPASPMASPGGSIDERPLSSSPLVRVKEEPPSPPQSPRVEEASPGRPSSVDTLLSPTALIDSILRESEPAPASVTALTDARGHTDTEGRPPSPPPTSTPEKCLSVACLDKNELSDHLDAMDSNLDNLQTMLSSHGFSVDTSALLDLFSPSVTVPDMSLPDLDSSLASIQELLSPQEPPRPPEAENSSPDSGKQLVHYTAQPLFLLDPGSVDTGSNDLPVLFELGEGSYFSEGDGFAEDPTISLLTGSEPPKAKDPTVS
Chain of SPIB (Q01892 whole entry): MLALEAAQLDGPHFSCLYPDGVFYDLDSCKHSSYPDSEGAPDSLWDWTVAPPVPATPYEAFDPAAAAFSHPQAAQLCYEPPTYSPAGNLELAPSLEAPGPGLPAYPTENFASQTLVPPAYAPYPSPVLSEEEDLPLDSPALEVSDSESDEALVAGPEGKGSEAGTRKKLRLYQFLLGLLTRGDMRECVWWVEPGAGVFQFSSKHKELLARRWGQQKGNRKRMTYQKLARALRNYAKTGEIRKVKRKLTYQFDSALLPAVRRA
Chain of CRX (O43186 whole entry): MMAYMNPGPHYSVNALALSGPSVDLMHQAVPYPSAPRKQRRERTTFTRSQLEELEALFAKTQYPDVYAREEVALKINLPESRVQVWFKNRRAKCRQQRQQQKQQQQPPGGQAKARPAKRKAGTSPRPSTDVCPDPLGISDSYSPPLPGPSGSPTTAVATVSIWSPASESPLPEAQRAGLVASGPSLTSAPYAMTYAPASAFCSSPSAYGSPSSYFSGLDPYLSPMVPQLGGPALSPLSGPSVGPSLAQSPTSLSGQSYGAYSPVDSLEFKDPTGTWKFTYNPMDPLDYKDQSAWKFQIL
Chain of ELF4 (Q99607 whole entry): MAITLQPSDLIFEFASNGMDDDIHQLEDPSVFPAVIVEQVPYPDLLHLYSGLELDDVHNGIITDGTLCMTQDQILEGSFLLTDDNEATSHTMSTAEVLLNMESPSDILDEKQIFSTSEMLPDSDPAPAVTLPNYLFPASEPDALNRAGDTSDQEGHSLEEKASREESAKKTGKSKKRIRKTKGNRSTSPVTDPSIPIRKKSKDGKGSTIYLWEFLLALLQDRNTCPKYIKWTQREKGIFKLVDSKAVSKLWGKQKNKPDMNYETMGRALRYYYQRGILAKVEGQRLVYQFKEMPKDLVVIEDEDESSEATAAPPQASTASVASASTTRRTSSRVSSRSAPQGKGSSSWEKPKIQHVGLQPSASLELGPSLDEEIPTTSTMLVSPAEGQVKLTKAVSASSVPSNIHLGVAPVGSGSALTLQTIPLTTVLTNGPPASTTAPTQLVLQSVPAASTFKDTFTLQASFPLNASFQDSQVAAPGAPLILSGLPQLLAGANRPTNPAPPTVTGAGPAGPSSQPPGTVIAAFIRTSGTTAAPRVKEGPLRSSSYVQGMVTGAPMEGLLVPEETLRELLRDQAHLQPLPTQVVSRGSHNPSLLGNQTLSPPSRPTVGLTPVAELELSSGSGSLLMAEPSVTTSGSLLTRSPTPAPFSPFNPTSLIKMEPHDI
Chain of ELF1 (P32519 whole entry): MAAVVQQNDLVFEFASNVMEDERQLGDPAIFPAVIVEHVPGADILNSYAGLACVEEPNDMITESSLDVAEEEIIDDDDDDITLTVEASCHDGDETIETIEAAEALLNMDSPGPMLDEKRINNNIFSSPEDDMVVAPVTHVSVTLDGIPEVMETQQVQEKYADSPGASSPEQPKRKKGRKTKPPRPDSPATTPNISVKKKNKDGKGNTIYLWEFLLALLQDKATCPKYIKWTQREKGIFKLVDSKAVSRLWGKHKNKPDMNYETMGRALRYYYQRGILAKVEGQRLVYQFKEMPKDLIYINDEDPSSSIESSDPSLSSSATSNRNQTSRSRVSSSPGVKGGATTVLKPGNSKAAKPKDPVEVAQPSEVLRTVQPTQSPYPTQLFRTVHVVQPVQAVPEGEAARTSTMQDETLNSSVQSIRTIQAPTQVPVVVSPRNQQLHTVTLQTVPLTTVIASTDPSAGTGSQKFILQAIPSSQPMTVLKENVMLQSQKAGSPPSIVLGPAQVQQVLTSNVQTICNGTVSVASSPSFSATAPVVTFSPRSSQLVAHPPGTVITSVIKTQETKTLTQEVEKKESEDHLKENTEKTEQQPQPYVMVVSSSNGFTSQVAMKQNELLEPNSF
Chain of ETV5 (P41161 whole entry): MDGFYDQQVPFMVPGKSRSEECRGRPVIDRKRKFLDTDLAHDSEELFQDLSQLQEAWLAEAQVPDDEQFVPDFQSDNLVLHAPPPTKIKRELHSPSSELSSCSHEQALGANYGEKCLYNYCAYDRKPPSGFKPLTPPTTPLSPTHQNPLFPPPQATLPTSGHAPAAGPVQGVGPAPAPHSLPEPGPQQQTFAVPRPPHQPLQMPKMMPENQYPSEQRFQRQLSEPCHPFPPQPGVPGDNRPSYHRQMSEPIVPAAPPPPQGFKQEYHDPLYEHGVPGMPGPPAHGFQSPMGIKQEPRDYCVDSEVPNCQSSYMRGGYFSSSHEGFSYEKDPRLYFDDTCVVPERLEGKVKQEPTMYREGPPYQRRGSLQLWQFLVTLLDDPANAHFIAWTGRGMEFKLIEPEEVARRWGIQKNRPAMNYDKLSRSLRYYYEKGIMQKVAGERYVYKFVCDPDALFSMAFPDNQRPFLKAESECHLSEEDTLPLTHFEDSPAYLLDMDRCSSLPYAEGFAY

Regarding CCCTGG, the binding signal with FLI1 was 1.1 fold enrichment (6-mer frequency, TF over GST control); in the assay with ELK1 it was 1.13 fold enrichment (6-mer frequency, TF over GST control); with GABPA, 1.21 fold enrichment (6-mer frequency, TF over GST control); with ELF1, 1.19 fold enrichment (6-mer frequency, TF over GST control); in the assay with EHF it was 1.11 fold enrichment (6-mer frequency, TF over GST control); with SPI1, 1.06 fold enrichment (6-mer frequency, TF over GST control). The binding signal in the assay with SPIB is 1.09 fold enrichment (6-mer frequency, TF over GST control); with ELK3, 1.03 fold enrichment (6-mer frequency, TF over GST control); with FEV, 1.08 fold enrichment (6-mer frequency, TF over GST control); in the assay with ETV5, 1.09 fold enrichment (6-mer frequency, TF over GST control); with HSF1, 1.11 fold enrichment (6-mer frequency, TF over GST control); with SPIC it was 1.25 fold enrichment (6-mer frequency, TF over GST control). Besides, the binding signal with ELF4 is 1.14 fold enrichment (6-mer frequency, TF over GST control); with ELK4 it was 1.21 fold enrichment (6-mer frequency, TF over GST control); with ETV2 it was 1.04 fold enrichment (6-mer frequency, TF over GST control); with ELF3, 1 fold enrichment (6-mer frequency, TF over GST control); with CRX it was 1.06 fold enrichment (6-mer frequency, TF over GST control); in the assay with ETV1, 1.18 fold enrichment (6-mer frequency, TF over GST control).
